56 molecules from PubChem BioAssay AID602281 (The Scripps Research Institute Molecular Screening Center, 2012) can be followed below.

Molecules are shown by their SMILES. About 2,900 (0.81%) of roughly 360,000 compounds were called active. This is one part of a sample in which actives are shown more often than they occur. Unmarked numbers belong to inactive results.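 Rule for the calls: active = inhibition above the mean inhibition across every tested compound plus 3 SD (cut at about 22% in these data); inactive = the rest.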

Perilipin-5 (Homo sapiens) + 1-acylglycerol-3-phosphate O-acyltransferase ABHD5 (Homo sapiens), sequence (Q00G26 whole entry, looked up): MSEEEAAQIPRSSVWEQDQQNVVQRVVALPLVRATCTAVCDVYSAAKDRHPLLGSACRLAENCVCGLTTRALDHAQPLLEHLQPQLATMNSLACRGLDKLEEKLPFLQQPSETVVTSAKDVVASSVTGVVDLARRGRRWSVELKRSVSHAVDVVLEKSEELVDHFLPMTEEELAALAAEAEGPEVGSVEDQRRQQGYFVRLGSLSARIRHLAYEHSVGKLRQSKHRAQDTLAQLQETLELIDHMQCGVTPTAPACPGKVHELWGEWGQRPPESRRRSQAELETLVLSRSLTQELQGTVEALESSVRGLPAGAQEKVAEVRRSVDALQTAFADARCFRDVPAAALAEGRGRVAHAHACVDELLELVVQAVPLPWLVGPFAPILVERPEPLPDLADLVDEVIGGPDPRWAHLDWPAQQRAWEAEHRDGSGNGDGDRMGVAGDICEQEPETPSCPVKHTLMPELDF
Perilipin-5 (Homo sapiens) + 1-acylglycerol-3-phosphate O-acyltransferase ABHD5 (Homo sapiens), sequence (Q8WTS1 whole entry, looked up): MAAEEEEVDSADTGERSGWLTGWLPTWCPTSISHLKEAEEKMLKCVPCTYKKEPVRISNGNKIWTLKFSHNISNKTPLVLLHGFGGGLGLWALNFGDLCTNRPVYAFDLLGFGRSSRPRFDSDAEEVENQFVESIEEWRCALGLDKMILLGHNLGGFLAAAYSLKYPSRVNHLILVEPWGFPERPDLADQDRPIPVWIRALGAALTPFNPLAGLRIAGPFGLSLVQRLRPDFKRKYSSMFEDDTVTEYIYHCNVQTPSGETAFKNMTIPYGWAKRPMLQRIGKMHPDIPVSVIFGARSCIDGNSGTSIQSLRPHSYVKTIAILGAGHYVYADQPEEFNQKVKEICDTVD

The test addresses Perilipin-5 (Homo sapiens) + 1-acylglycerol-3-phosphate O-acyltransferase ABHD5 (Homo sapiens) (UniProt Q00G26+Q8WTS1). Nature of the test: blockers of ABHD5 binding to perilipin-5 – cell lysate, split luciferase complementation, luminescence, primary screen (AID 602281).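 Note: 0% = DMSO only wells and the 100% control is not disclosed.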 The following applies: Split G. princeps luciferase complementation, 4 h, at 4 µM, active compounds read high.
In general, inhibition refers to the drop in the measured response relative to a control, in per cent. Regarding `COC(=O)C1(C)NC(c2ccc(F)cc2)C2C(=O)N(c3ccccc3)C(=O)C21` (stereo unspecified), the inhibition was -0.78%.
To `CCc1ccc(NC(=O)CSc2nnc(-c3cnccn3)n2Cc2ccco2)cc1` belongs 23.2% (active).
For `Cc1ccc(NC(=O)Cn2sc3ccccc3c2=O)cc1`, the inhibition was 71.6% (active).
To `CC(C)c1ccccc1OCC(O)CN(CC(O)COc1cccc2ccccc12)C(C)C` (stereo unspecified) belongs 8.09%; to `NC(=S)Nc1c(Cl)cccc1Cl`, -3.54%; to `O=C(/C(=C/c1cccc(Cl)c1)c1nc2ccccc2[nH]1)c1ccccc1`, 23.3% (active).
In the case of `Cn1c(=S)sc2ccc3ccccc3c21` it was 1.97%.
Take `Cc1cc(C)cc(OCC(=O)NCc2cc(C)nc3ccccc23)c1`: the inhibition was 0.84%.
To `O=C(CSc1nnc(-c2cccnc2)n1Cc1ccco1)c1ccc(Cl)cc1` belongs 22.5% (active); to `CCCCN(Cc1ccccc1)C(=O)C1CCN(Cc2sccc2C)CC1`, 1.95%; to `COC(=O)C[C@H]1C=C[C@H](NC(=O)c2ccc(F)cc2)[C@@H](CO)O1`, 7.9%.
In the case of `COC(C[C@H](O)CC(=O)[C@@H](C)OCc1ccccc1)OC` it was 2.47%; in that of `COc1ccc(CN(C)Cc2nc3cc(OC)c(OC)cc3c(=O)[nH]2)c(OC)c1`, 3.55%; in that of `COc1ccc(CCNC(=O)c2ccc(CS(=O)(=O)c3ccc(Br)cc3)o2)cc1OC`, 5.5%.
In the case of `Cc1cc2nc(-c3ccco3)c(Cc3cccc(F)c3)n2c(C)c1Br` it was 23.1% (active).
For `COc1ccc(C2OC(=O)CC2C(=O)NC(C)C)cc1` (stereo unspecified), the inhibition is -1.02%.
In the case of `CCC(=O)N1CCc2cc(Br)c(S(=O)(=O)NCCN3CCCCC3CC)cc21` (stereo unspecified) it was 6.34%; in that of `CN(Cc1ccccc1)S(=O)(=O)c1nnc(NC(=O)c2ccccc2F)s1`, -11.4%; in that of `CC(C)C1Cc2[nH][nH]c(=O)c2C(c2ccc(Cl)cc2)O1` (stereo unspecified), 4.21%.
In the case of `C=C(C)C(=O)O[C@H]1C/C(C)=C\C(=O)/C=C(\C)[C@H](O)[C@@H]2OC(=O)C(=C)[C@@H]21` it was 27% (active).
To `O=NN(CCCl)C(=O)NCCc1cccc[n+]1[O-]` belongs 1.74%.
`COCCCNC(NC(=O)c1ccc(C)cc1)C(Cl)(Cl)Cl` (stereo unspecified): the inhibition was -2.85%.
To `O=S(=O)(NC1CC1)c1ccc(F)c(F)c1` belongs 7.64%; to `Cc1cccc(C(=O)Nc2ccc(C(=O)/C=C/c3cccs3)cc2)c1`, 12.6%; to `COCCNC(=O)Nc1ccc2nc(-c3ccco3)c(-c3ccco3)nc2c1`, 22.6% (active).
To `Cc1nc2sc(C(c3ccco3)N3CCOCC3)c(O)n2n1` (stereo unspecified) belongs 26.3% (active).
In the case of `CSc1nccc(NC(=O)c2ccc(C(C)(C)C)cc2)n1` it was -0.98%; in that of `CCCCn1c(N)c(N(CCOC)C(=O)c2cccc(S(=O)(=O)N(C)c3ccccc3)c2)c(=O)[nH]c1=O`, -4.97%; in that of `COc1ccc(/C=C/C(=O)c2cc(Br)ccc(=O)c2O)cc1`, 22.1% (active).
`O=C(Cc1ccccn1)c1ccc(O)cc1O`: the inhibition was -1.78%.
In the case of `NC1=NC(=O)S/C1=C\c1ccc(O)cc1` it was 7.71%; in that of `Cc1cc(C)cc(C(=O)NC(CC(N)=O)c2ccc(N3CCC(N4CCCCC4)CC3)c([N+](=O)[O-])c2)c1` (stereo unspecified), -0.26%.
In the case of `COc1ccc(N/C=C(\C2OC(=O)c3ccccc32)[N+](=O)[O-])cc1` (stereo unspecified) it was 42.9% (active); in that of `Cc1cc(C)nc(SCc2nnc(SCC(=O)Nc3ncc(C)s3)n2Cc2ccco2)n1`, 19.3%; in that of `O=C(NNC(=S)Nc1ccccc1)c1cccc(S(=O)(=O)N2CCOCC2)c1`, -0.88%.
To `Cn1c(SCC(=O)NC2CCCCC2)nnc1-c1cc2ccccc2o1` belongs -2.37%.
Consider `O=S(=O)(Nc1nccs1)c1ccc2c(c1)OCCO2`, for which the inhibition is -5.22%.
In the case of `O=C(Nc1ccccc1Cl)NC1(C(=O)N2CCOCC2)CCCCC1` it was -0.52%; in that of `O=C(O)CCn1cc(/C=C/C(=O)c2ccc(Cl)cc2)c(-c2cccc(Br)c2)n1`, 22.9% (active).
Turning to `Cc1ccc(SC(C)C(=O)NCc2ccc(F)cc2)cc1` (stereo unspecified), the inhibition was -1.06%.
To `CCOC(=O)c1nnn(CC(=O)Nc2cccc(F)c2)c1C(=O)OCC` belongs -0.66%.
In the case of `COc1ccc(C2=NOC3(CC(=O)N(c4ccc(Cl)cc4)C3=O)C2)c(OC)c1` (stereo unspecified), the inhibition was 0.13%.
To `O=C1C=C(c2ccc(Cl)cc2)C(=O)N1Nc1ccccc1` belongs 66.8% (active); to `CN(CC(=O)Nc1ccc(F)cc1)CC(=O)Nc1ccc(Cl)c(S(=O)(=O)N2CCOCC2)c1`, 5.71%; to `O=C(Nc1nnc(Cc2ccc(Cl)cc2)s1)c1cccnc1`, 10%.
In the case of `Cc1cc(N2CCCC2=O)cc(C)c1S(N)(=O)=O` it was -1%; in that of `COC(=O)c1ccccc1Oc1c(F)c(F)nc(N2CCOCC2)c1F`, -7.97%; in that of `COC(=O)COc1ccc2c(c1C)O/C(=C\c1ccco1)C2=O`, 14.5%.
To `COc1ccccc1CNS(=O)(=O)c1cc(C(=O)NCc2ccccn2)c(Cl)cc1Cl` belongs 2.36%; to `COc1ccc(C(CNC(=O)COc2ccc([N+](=O)[O-])cc2)N2CCCCC2)cc1` (stereo unspecified), -7.05%; to `CC1Cc2[nH][nH]c(=O)c2C(C2CCCC2)O1` (stereo unspecified), 8.22%.
For `Cc1nc2ccccn2c1C(=O)NN=C1CCN(C)CC1`, the inhibition was -0.19%.
To `Cn1cc(S(=O)(=O)N2CCN(c3ccc(F)cc3)CC2)c(=O)n(C)c1=O` belongs 2.58%.
To `CC(C)CN1CCC1(C)C(=O)Nc1ccc(OC(F)F)cc1` (stereo unspecified) belongs -1.42%; to `O=C(NCc1ccco1)c1cnn2c(C(F)(F)F)cc(-c3ccco3)nc12`, 3.22%.
To `COc1ccc(CCNC(=O)CN(c2ccccc2)S(C)(=O)=O)cc1OC` belongs 6.8%.
